Data published in PubChem BioAssay (NCI).
About 83,000 compounds went through this panel and 20% of them were active in at least one assay; those are over-represented in the sample as a whole.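 Single-dose data. Exposure time 48 hours. Values below 10 considered active.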 Active and inactive are the calls of the source.

Assays:
Experiment in all cases: NCI-60 one-dose screen, 48 h (100 = growth as untreated, 0 = no growth, -100 = all killed)
Conditions in all cases: 10 µM unless noted
NCI-H23 lung = system: NCI-H23 lung
NCI-H226 lung = system: NCI-H226 lung
NCI-H322M lung = system: NCI-H322M lung
HOP-62 NSCLC = system: HOP-62 NSCLC
NCI-H460 lung = system: NCI-H460 lung
HOP-92 NSCLC = system: HOP-92 NSCLC
NCI-H522 lung = system: NCI-H522 lung
A549/ATCC NSCLC = system: A549/ATCC NSCLC
786-0 renal = system: 786-0 renal
COLO 205 colon = system: COLO 205 colon

Measured: growth

O=C(O)c1ccc(NCc2cn(-c3ccc(C(F)(F)F)cc3)nc2-c2ccc(C(=O)O)cc2)cc1
active: HOP-92 NSCLC -7.09%
inactive: NCI-H23 lung 107% | NCI-H226 lung 111% | NCI-H322M lung 106% | HOP-62 NSCLC 101% | NCI-H460 lung 103% | NCI-H522 lung 93.1% | A549/ATCC NSCLC 106% | 786-0 renal 105% | COLO 205 colon 119%

CCCCCN1C=C/C(=C\C(=O)N2CCCc3ccccc32)c2ccccc21
inactive: NCI-H23 lung 57.5% | NCI-H226 lung 79.3% | NCI-H322M lung 102% | HOP-62 NSCLC 107% | NCI-H460 lung 91.9% | HOP-92 NSCLC 73.5% | NCI-H522 lung 68.5% | A549/ATCC NSCLC 89.4% | 786-0 renal 95.6% | COLO 205 colon 96.8%

Oc1cccc(CCc2ccc(Oc3cc(CCc4cccc(O)c4)cc(O)c3O)cc2)c1
inactive: NCI-H23 lung 89% | NCI-H226 lung 84.4% | NCI-H322M lung 81.8% | HOP-62 NSCLC 92.5% | NCI-H460 lung 66.4% | HOP-92 NSCLC 53.5% | A549/ATCC NSCLC 83% | 786-0 renal 92.8% | COLO 205 colon 111%
active: NCI-H522 lung -8.62%

COc1cc(CC(=O)c2ccc(O)c(OC)c2)ccc1O
inactive: NCI-H23 lung 103% | NCI-H226 lung 81.9% | NCI-H322M lung 89.6% | HOP-62 NSCLC 91.4% | NCI-H460 lung 100% | HOP-92 NSCLC 84.5% | NCI-H522 lung 88.4% | A549/ATCC NSCLC 79.5% | 786-0 renal 104% | COLO 205 colon 107%

CCOC(=O)[C@@H]1CCCN(S(=O)(=O)c2ccc(S(=O)(=O)N(CC)CC)c(F)c2)C1
inactive: NCI-H23 lung 45.3% | NCI-H226 lung 72.6% | NCI-H322M lung 90.2% | HOP-62 NSCLC 74.6% | NCI-H460 lung 81.2% | HOP-92 NSCLC 67.4% | NCI-H522 lung 65.3% | A549/ATCC NSCLC 86.2% | 786-0 renal 70.7% | COLO 205 colon 83.9%

O=C(/C=C/c1ccc[nH]1)c1ccc(-n2ccc(C(F)(F)F)n2)c(F)c1
inactive: NCI-H23 lung 88.7% | NCI-H226 lung 84% | NCI-H322M lung 85.1% | HOP-62 NSCLC 103% | NCI-H460 lung 100% | HOP-92 NSCLC 92.4% | NCI-H522 lung 69.5% | A549/ATCC NSCLC 87.4% | 786-0 renal 91.8% | COLO 205 colon 119%

O=C(CCN1CCCC1)Nc1ccc2c(Nc3ccc(Br)cc3)c3ccccc3nc2c1
inactive: NCI-H23 lung 18.8% | NCI-H226 lung 62% | HOP-92 NSCLC 31.3% | 786-0 renal 42.8%
active: NCI-H322M lung -11.4% | HOP-62 NSCLC -19.5% | NCI-H460 lung -69.2% | NCI-H522 lung -25% | A549/ATCC NSCLC -42.4% | COLO 205 colon -42.9%

O=C1NN(C(=O)c2ccccc2)C(c2ccc(Cl)c(Cl)c2)=C/C1=C\c1ccc([N+](=O)[O-])cc1
active: HOP-92 NSCLC 3.02%
inactive: NCI-H23 lung 85.3% | NCI-H226 lung 88.7% | NCI-H322M lung 98% | HOP-62 NSCLC 101% | NCI-H460 lung 83% | NCI-H522 lung 63.8% | A549/ATCC NSCLC 96.2% | 786-0 renal 102% | COLO 205 colon 27.9%

CN1CCC(=C(c2ccccc2)c2ccccc2)C(c2ccccc2)C1 (stereo not given)
inactive: NCI-H23 lung 88.1% | NCI-H226 lung 96.3% | NCI-H322M lung 96.7% | HOP-62 NSCLC 101% | NCI-H460 lung 103% | HOP-92 NSCLC 82.8% | NCI-H522 lung 85.2% | A549/ATCC NSCLC 90.8% | 786-0 renal 95.1% | COLO 205 colon 83%

CN(C)c1ccc(C2C(C#N)=C(/N=C/c3ccccc3)Oc3c2ccc2ccccc32)cc1 (stereo not given)
inactive: NCI-H23 lung 80.9% | NCI-H226 lung 55.5% | NCI-H322M lung 98.5% | HOP-62 NSCLC 51.2% | NCI-H460 lung 51.3% | HOP-92 NSCLC 59.8% | NCI-H522 lung 36.4% | A549/ATCC NSCLC 71.4% | 786-0 renal 89% | COLO 205 colon 116%

CC1=CCC(OC(=O)C(C)(O)CCC(O)(C(=O)OC2(C)C=CC(O)(C(C)C)CC2)C(C)C)(C(C)C)CC1 (stereo not given)
inactive: NCI-H23 lung 108% | NCI-H226 lung 106% | NCI-H322M lung 99.1% | HOP-62 NSCLC 99.8% | NCI-H460 lung 111% | HOP-92 NSCLC 109% | NCI-H522 lung 93.7% | A549/ATCC NSCLC 101% | 786-0 renal 100% | COLO 205 colon 116%

O=C(Nc1ccc(Cl)cc1)c1cc(NCc2cc(O)ccc2O)ccc1O
active: NCI-H522 lung -59.7%
inactive: NCI-H23 lung 93.2% | NCI-H226 lung 95.2% | NCI-H322M lung 94.9% | HOP-62 NSCLC 102% | NCI-H460 lung 98.7% | HOP-92 NSCLC 80.4% | A549/ATCC NSCLC 80.7% | 786-0 renal 95.6% | COLO 205 colon 105%

CCNC(=O)Oc1ccc(/C(=C(\C)c2ccccc2)c2ccc(OCCN(CC)CC)cc2)cc1
inactive: NCI-H23 lung 78.9% | NCI-H226 lung 95.6% | NCI-H322M lung 99% | HOP-62 NSCLC 96.2% | NCI-H460 lung 86.6% | HOP-92 NSCLC 70.9% | NCI-H522 lung 93.7% | A549/ATCC NSCLC 65.5% | 786-0 renal 66.3% | COLO 205 colon 52.2%

Cc1cc2nc3c4cccc(O)c4n(CCN(C)C)c3nc2cc1C
inactive: NCI-H23 lung 32.3% | NCI-H226 lung 37% | NCI-H322M lung 38% | HOP-62 NSCLC 31.7% | HOP-92 NSCLC 55.1% | NCI-H522 lung 31% | A549/ATCC NSCLC 20.4% | 786-0 renal 40.4% | COLO 205 colon 59.7%
active: NCI-H460 lung 9.09%

CC[C@]12C=CCN3CC[C@@]4(c5cc(NC(=O)CCC(=O)O[C@H]6CC[C@H]7[C@@H]8CCC9=CC(=O)CC[C@@H]9[C@H]8CC[C@]67C)c(OC)cc5N(C)[C@H]4[C@@](O)(C(=O)OC)[C@@H]1OC(C)=O)[C@@H]32
inactive: NCI-H23 lung 90.7% | NCI-H226 lung 86.5% | NCI-H322M lung 91.1% | HOP-62 NSCLC 89.3% | NCI-H460 lung 77.4% | HOP-92 NSCLC 64.6% | NCI-H522 lung 69.9% | A549/ATCC NSCLC 74.3% | 786-0 renal 86% | COLO 205 colon 89.8%

N=C(N)c1ccc(OCCCCCCCCCCOc2ccc(C(=N)N)cc2)cc1
active: NCI-H23 lung -69.5% | NCI-H226 lung -71.7% | NCI-H322M lung -99% | HOP-62 NSCLC -76.6% | NCI-H460 lung -88.6% | HOP-92 NSCLC -86.1% | NCI-H522 lung -75.8% | A549/ATCC NSCLC -85.4% | 786-0 renal -89.8% | COLO 205 colon -61.6%

CN[C@@H](C)C(=O)N[C@H]1CCS[C@H]2CC(C)(C)[C@@H](C(=O)N[C@H]3c4ccccc4C[C@H]3OCC#CC#CCO[C@@H]3Cc4ccccc4[C@@H]3NC(=O)[C@H]3N4C(=O)[C@@H](NC(=O)[C@H](C)NC)CCS[C@H]4CC3(C)C)N2C1=O
inactive: NCI-H23 lung 57.6% | NCI-H226 lung 129% | NCI-H322M lung 92.4% | HOP-62 NSCLC 66.8% | NCI-H460 lung 114% | HOP-92 NSCLC 79.4% | NCI-H522 lung 56.9% | A549/ATCC NSCLC 95.3% | 786-0 renal 99.2% | COLO 205 colon 103%

C/C(=N\NC(=O)CSc1nc2ccccc2c(=O)n1CCc1ccc(S(N)(=O)=O)cc1)c1ccccn1
active: COLO 205 colon 8.47%
inactive: NCI-H23 lung 50.4% | NCI-H226 lung 43.4% | NCI-H322M lung 25.9% | HOP-62 NSCLC 25.2% | NCI-H460 lung 12.1% | HOP-92 NSCLC 67.5% | NCI-H522 lung 18.9% | A549/ATCC NSCLC 21.1% | 786-0 renal 34.8%

O=C1Nc2cc(-c3cccc(O)c3)ccc2/C1=C/c1ccc[nH]1
inactive: NCI-H226 lung 73.9% | NCI-H322M lung 21.8% | HOP-62 NSCLC 14% | HOP-92 NSCLC 30.9% | A549/ATCC NSCLC 17.7% | 786-0 renal 15% | COLO 205 colon 83.7%
active: NCI-H23 lung 4.68% | NCI-H460 lung 4.52% | NCI-H522 lung 3.76%

COc1ccc(C(C)=O)c(OC)c1
inactive: NCI-H23 lung 105% | NCI-H226 lung 95.1% | NCI-H322M lung 124% | HOP-62 NSCLC 103% | NCI-H460 lung 115% | HOP-92 NSCLC 75.5% | NCI-H522 lung 89.9% | A549/ATCC NSCLC 105% | 786-0 renal 103% | COLO 205 colon 113%
